Screens: PubChem BioAssay, National Center for Advancing Translational Sciences (NCATS)
In the library only some 11% were active in any assay of this set; here they are far more common.
ALDH1A1 inh – ALDH1A1 (human) enzyme inhibition | AID 1030 | hit rate 7.3% among 220,000 | Potency, µM (series often up to 75.3 µM), without a hit: top-dose activity, negative = inhibition, actives largely listed as inhibitors | Purified ALDH1A1, NADH fluorescence, propionaldehyde substrate | P00352;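 further: potency means the concentration at half of the fitted maximal effect; plate controls were no enzyme wells and a reference inhibitor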
Target sequence (P00352 whole entry, looked up): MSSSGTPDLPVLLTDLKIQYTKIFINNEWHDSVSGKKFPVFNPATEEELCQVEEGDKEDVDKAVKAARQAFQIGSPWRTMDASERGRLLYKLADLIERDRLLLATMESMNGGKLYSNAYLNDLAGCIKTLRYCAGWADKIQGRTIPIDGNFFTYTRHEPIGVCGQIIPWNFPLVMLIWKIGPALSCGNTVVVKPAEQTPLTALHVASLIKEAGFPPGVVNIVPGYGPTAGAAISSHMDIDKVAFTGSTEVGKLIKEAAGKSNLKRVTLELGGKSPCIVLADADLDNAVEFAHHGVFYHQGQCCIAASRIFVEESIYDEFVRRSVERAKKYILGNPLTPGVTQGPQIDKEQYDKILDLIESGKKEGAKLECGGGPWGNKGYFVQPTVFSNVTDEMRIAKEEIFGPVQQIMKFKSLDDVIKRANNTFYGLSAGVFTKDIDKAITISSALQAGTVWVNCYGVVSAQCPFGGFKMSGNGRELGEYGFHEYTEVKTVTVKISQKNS
HPGD block – HPGD (human) dehydrogenase inhibition | AID 894 | Potency, µM, without a hit: at the top dose activity change, negative = inhibition, usual class: inhibitors | P15428 | purified HPGD, NADH fluorescence kinetic, PGE2 substrate | hit rate 4.3% among 150,000; further: potency means the concentration at half of the fitted maximal effect
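NADH formation kinetics: reaction with 30 uM PGE2 and 1 mM NAD+ (final), 20 nM enzyme, Tris-HCl pH 8 with Tween 20, after 15 min compound preincubation at room temperature. Fluorescence change, last versus first of five reads.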
PNC inhibitor – blocks assembly of the perinucleolar compartment. AID 2417. activity change (PNC), negative = inhibition, % at 10 µM. PC3M PTB-GFP, PNC prevalence imaging, 16 h; stronger effect = lower value. hit rate 3.1% among 140,000;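 active means readout at or below -70, meaning at least 70% loss of cells showing the perinucleolar compartment, a nuclear body marking cancer cells; inconclusive means readout between -30 and a set limit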;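 further: plate controls were DMSO wells for no effect and camptothecin positive control wells for full effect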
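PC3M cells stably expressing PTB-GFP, 750–1000 cells/well, treated 16 h at 37 °C with compound (23 nl of library stock), in duplicate. After paraformaldehyde fixation and Hoechst stain, imaged at 20x; PNC prevalence scored by image analysis.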
Starred values were filed as active, the others as inactive; ? = inconclusive; / = no result given; ! = a repeat was not active; [ ] = remark or other dose. Unless noted, the call rests on the fitted dose curve; in most records, active means well fitted inhibition curve with a large enough effect (not every such curve was filed as active); inconclusive means small, poorly fitted or top-dose-only effect, or another doubt; inactive means no such curve, though single readings can be large or run the other way. Unless noted, on the % scale 0 is the no-effect control and ±100 the full control effect.

SMILES	ALDH1A1 inh	HPGD block	PNC inhibitor
CC1CCCC(NC(=O)COC(=O)COc2ccc(Cl)cc2)C1C (stereo not given)	1µM*	-11%	?
CCn1c2ccccc2c2cc(NC(=O)c3ccccc3[N+](=O)[O-])ccc21	4%	-4%	-13
COC(=O)CC1=C(C(=O)OC)C(c2cccs2)C(C#N)=C(N)O1 (stereo not given)	?	-35%	-119*
O=C(/C=C/c1ccc(S(=O)(=O)N2CCOCC2)cc1)NCc1ccccc1	?	/	84
COc1ccc(S(=O)(=O)N(C(C)=O)c2ccc(OC(C)=O)c3ccccc23)cc1[N+](=O)[O-]	7.1µM*	/	?
CCOC(=O)CN1C(=O)S/C(=C/c2ccc(OC)c([N+](=O)[O-])c2)C1=O	13µM*	16µM*	-24
OCC1OC(O)C(O)C(O)C1O (stereo not given)	17%	-5%	/
O=C(NNC(=S)Nc1ccc(Cl)cc1Cl)C1CC1	?	-7%	-1
CCOc1ccc(CCNC(=O)CSc2nn(-c3ccc(C)c(Cl)c3)c(=S)s2)cc1OCC	28µM*	-25%	?
FC(F)(F)c1nnc2n1N=C(c1cccs1)CS2	1%	/	/
Cc1cc(NC(=O)CN2CCCC(C)C2)no1 (stereo not given)	6%	/	/
O=C(NNS(=O)(=O)c1cccc(Cl)c1)c1cc(-c2ccc(F)cc2)nc2ccccc12	-12%	/	/
Cn1ncc(Cl)c1C(=O)Nc1sc2c(c1C(N)=O)CCC2	?	?	11
COc1ccc(OCc2nnc(SCC(=O)N3CCOCC3)o2)cc1	-5%	/	/
CC(=O)Nc1ccc(-c2csc(NCc3ccco3)n2)cc1	?	?	18
O=C(O)CCn1cnc2c(=S)nc[nH]c21	-12%[13.5 µM]	0%	/
C1CCCCCC2(CCCCC1)OCC(CN1CCOCC1)O2 (stereo not given)	-2%	-9%	?
O=C(CN1CCN(Cc2ccccc2Cl)C1=O)NCc1ccco1	12%	-1%	-29
COc1ccccc1-n1cnnc1SCC(=O)Nc1cc(C)on1	5µM*	/	/
Cc1cccc(C(=O)c2c(N)sc3c2CCCC3)c1	?	/	-8
Cc1ccccc1OCC(=O)Nc1ccccc1-c1ccccc1	8.9µM*	-15%	10
COc1ccc(C(=O)N2CCC3(CCCN(C(=O)Nc4cccc(C#N)c4)C3)CC2)cc1	?	-5%	/
N#Cc1c(SCC(N)=O)nc2c(c1-c1ccc(O)cc1)CCCC2	7.1µM*	-23%	?
Cc1nn(Cc2ccccc2)c(Cl)c1C(=O)NCc1ccco1	4%	/	/
CC#CCN(CC#CC)S(=O)(=O)c1ccc(S(=O)(=O)N2CCOCC2)cc1	-11%	-7%	-105*
SMILES	ALDH1A1 inh	HPGD block	PNC inhibitor
Fc1ccccc1C1c2[nH]c3ccccc3c2CCN1Cc1ccoc1 (stereo not given)	0%	/	/
CCc1cc2ccc(C)cc2nc1SCC(=O)NNC(=O)c1ccco1	4µM*	0%	?
Cc1ccc(/C=C/C(=O)c2c(C)cc(C)[nH]c2=O)cc1	-3%	-14%	8
O=C(O)CSc1ccc([N+](=O)[O-])cc1[N+](=O)[O-]	0%[13.5 µM]	-6%	/
Cn1c(N)c(N2CCN(c3ccccc3)CC2)c(=O)[nH]c1=O	0%	/	/
O=C(Nc1cccc(F)c1)N1CCC2(CC1)CCN(C(=O)c1cccc(F)c1)CC2	-14%	-8%	/
Cn1cnnc1SCC(=O)NC1CCCCC1	-1%	/	/
O=C(CCl)Nc1cccc(Oc2ccccc2)c1	0.28µM*	/	/
COC(=O)c1ccccc1S(=O)(=O)N1CCc2nc(-c3ccccc3)c3c(c2C1)CO[C@@H](C)C3	?	-10%	/
CC(C)NC(=O)/C(=C/c1ccco1)c1ccccc1	-6%	-9%	21
COc1cc(N[C@@H](C)CCCN)c2ncccc2c1	?	-3%	/
CSc1ccccc1C(=O)N1CCN(c2cccc(Cl)c2)CC1	-1%	/	/
C/C(=N\Nc1ccc(Cl)cc1)c1ccccn1	?	-15%	?
O=C(Oc1ccc(C(=S)N2CCCCC2)cc1)c1ccccc1	11µM*	/	/
Cc1ccc(N=C2NC(=O)/C(=C\c3ccco3)S2)cc1	-11%	?	?
COc1ccc(S(=O)(=O)NCCSC(C)(C)C)cc1Cl	?	-2%	-25
CC(=O)c1ccc(Sc2ccc(C(C)=O)cc2)cc1	0%	18µM*	-25
O=C(CSCc1cnn(-c2ccccc2)c1-n1cccc1)NCc1ccc2c(c1)OCO2	?	-13%	-100*
Fc1ccc(OCc2nnc(SCCN3CCOCC3)o2)cc1	-9%	22µM*	226
COc1cccc(C(=O)NN2C(=O)C3C4C=CC(O4)C3C2=O)c1 (stereo not given)	14µM*	2%	-12
COc1ccc(-c2[nH]ncc2C=O)cc1OC	6%	/	/
O=C(NCC1CCCO1)c1ccc(S(=O)(=O)N2CCC(c3nc4ccc(Cl)cc4[nH]3)CC2)cc1 (stereo not given)	-6%	-24%	-100*
Cc1ccc(NC(=O)Nc2cc(Cl)ccc2C2COC(=O)C2=N)cc1 (stereo not given)	7.5µM*	/	/
CNc1nc(-c2c(C)noc2C)nc2ccccc12	7%	/	/
CC1=C(C(=O)Nc2ccccc2)C(c2ccco2)C(C#N)=C(SCC(=O)Nc2cccc(C)c2C)N1 (stereo not given)	?	?	-82*
SMILES	ALDH1A1 inh	HPGD block	PNC inhibitor
O=C(Nc1nnc(C(F)(F)F)s1)c1ccc(N2C(=O)C3C4C=CC(C4)C3C2=O)cc1 (stereo not given)	1%	14µM*	14
Cc1cccc(CSc2nc3c(c(-c4cccs4)c2C#N)CN(C)CC3)c1	?	-5%	-25
CC[n+]1c(/C=C/C=C/N(C(C)=O)c2ccccc2)sc2ccccc21	3.5µM*	-26%	69
COc1ccc(NC(=O)COC(=O)c2ccc(O)cc2)c([N+](=O)[O-])c1	4%	/	/
NC[C@@H](O)CSCc1ccc(Cl)cc1	5%[13.5 µM]	-5%	/
COc1ccc(N2CCN(C(=O)CSc3ncnc4c3cnn4-c3ccccc3C)CC2)cc1	-6%	-3%	-12
Cc1cccc(-c2cc3nc(C)cc(NCCCN(C)C)n3n2)c1	?	?	-28
CCSc1nnc(NC(=O)[C@@H](NC(=O)c2ccc(C(C)(C)C)cc2)C(C)C)s1	0%	-18%	8
O=C(CN1CCN(S(=O)(=O)c2ccccc2F)CC1)Nc1ccccc1C(=O)c1ccccc1	2.8µM*	/	/
O=C(/C=C/c1cccc([N+](=O)[O-])c1)c1ccccc1	-4%	-7%	/
O=c1[nH]c2ccc(NC(=S)Nc3ccc(Cl)cc3Cl)cc2[nH]1	?	-12%	7
O=C(Cc1ccccc1)NCC(=O)N/N=C/c1ccc(Cl)cc1	1%	/	/
O=C(OCC(=O)N1CCN(c2ccccc2)CC1)c1cccc(Cl)c1	1%	-6%	?
C(=N/Nc1nnc2c(n1)[nH]c1ccccc12)/c1cccnc1	-6%[13.5 µM]	-9%	/
